Our source for the outcome values is PubChem BioAssay AID743131 (Broad Institute, 2013).

The assay is described as follows: viability loss in HEK293T cells – cell-based, ATP luminescence, dry powder, set 3, cytotoxicity control, dose response (AID 743131).

Results with a measured potency or affinity are listed apart. Records with an inconclusive call do not appear. The source made the active and inactive calls.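 The calls were made as follows: active = cell viability loss with a fitted half-maximal concentration at or below twice the top valid dose; inconclusive = flat curve losing 30 to 70% viability, or a poor fit; inactive = the rest.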

Turning to `COC(=O)C1=C(C)N(Cc2ccc(Br)cc2)C(=S)NC1c1ccc(OC)cc1` (stereo not given), the molecule was classed as inactive.
As to `O=c1[nH]c2ccccc2n1CCOc1ccccc1`, the molecule was classed as inactive.
Next, `CCOC(=O)c1c(-c2ccc(F)cc2)csc1NC(=O)CN1CCN(CC)CC1`: “inactive”.
As for `Cc1ccc2c(c1)[nH]c(=S)n2CCOc1ccccc1`, the call was inactive.
For the molecule `Cc1ccc(OCCn2c(C)nc3ccccc32)cc1`, the molecule was classed as inactive.
Next, `COC(=O)C1=C(C)N(Cc2ccc(F)cc2)C(=S)NC1c1cccc(F)c1` (stereo not given): “inactive”; `Cc1ccc(OCCn2cnc3ccccc32)cc1`: “inactive”.
With `CCOc1ccc(OCCn2c(=S)[nH]c3ccccc32)cc1`, the call was inactive.
For the molecule `CCOC(=O)c1c(-c2ccc(F)cc2)csc1NC(=O)CN1CCN(C)CC1`, the result was inactive.
As to `COC(=O)C1=C(C)N(Cc2ccc(Br)cc2)C(=S)NC1c1ccc(F)cc1` (stereo not given), the outcome was inactive.
Consider `Cc1ccc(OCCn2c(SCCO)nc3ccccc32)c(C(C)C)c1`, for which the molecule was classed as inactive.
For the molecule `Fc1cccc2c1[nH]c(=S)n2CCOc1ccccc1`, the result was inactive.
Consider `CCOC(=O)c1c(-c2ccc(OC)cc2)csc1NC(=O)CN(C)CC(=O)N(C)C`, for which the outcome was inactive.
`Cc1ccc(OCCn2c(=S)[nH]c3ccccc32)cc1`: the call was inactive.
Next, `COC(=O)C1=C(C)N(Cc2ccc(Cl)cc2)C(=S)NC1c1ccc(Br)cc1` (stereo not given): “inactive”; `CCOC(=O)c1c(-c2ccc(C(C)(C)C)cc2)csc1NC(=O)CN1CCN(C)CC1`: “inactive”.
In the case of `S=c1[nH]c2cccc(Cl)c2n1CCOc1ccccc1`, the call was inactive.
As for `S=c1[nH]c2ccccc2n1CCOc1ccc(Cl)cc1`, the call was inactive.
For `Fc1ccccc1OCCn1c(=S)[nH]c2ccccc21`, the result was inactive.
Take `S=c1[nH]c2ccccc2n1CCOc1ccccc1`: the result was inactive.
